Where “and” joins values, the source holds several entries; their conditions need not be identical. Equal values may be shown once. Some compounds were tested as several samples or in several runs, with calls that do not always agree. Calls of active or inactive are those of the source. Unless noted, no rule for the calls is given here.
What was measured:
[1] = tested on: Wnt5a (protein binding on small-molecule microarray); assay: Wnt5a binders on small-molecule microarray, primary screen, biophysical, 635/667 nm fluorescence (AID 1142); details: 635 nm fluorescence, higher = more signal;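 also: fluorescence read at 667 nm with signal to noise per printed feature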
[2] = cell viability in Huh7 cells, primary screen, cytotoxicity control for HCV replication inhibitor project, CellTiter-Glo luminescence, basal, 48 h (AID 1143); details: Huh7 HCV replicon, higher = more signal, called active from +8 up or from −8 down;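 also: Huh7 hepatoma cells carrying a hepatitis C replication reporter with no stimulus; test concentration not given here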
[3] = P. aeruginosa biofilm formation inhibitors, primary screen, PAO1 strain, BacTiter-Glo luminescence, LB-PBS (AID 1144); details: 12 h, higher = more signal
[4] = CREB reporter modulators without forskolin, primary screen, cell-based, PC12, CRE-LacZ reporter, unstimulated (AID 1145); details: no forskolin, luminescence, 4.5 h, higher = more signal, called active from +8 up or from −8 down
[5] = CREB reporter modulators under forskolin, primary screen, cell-based, PC12, CRE-LacZ reporter, forskolin-stimulated (AID 1146); details: luminescence, 4.5 h, higher = more signal, called active from +8 up or from −8 down;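 also: PC12 cells with 6xCRE LacZ reporter stimulated by forskolin 10 µM; beta-galactosidase reporter signal reflecting CREB driven transcription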
[6] = molecular target: Streptavidin (Streptomyces avidinii) (UniProt P22629); assay: streptavidin binders on small-molecule microarray, primary screen, artefact control for SMM compound annotation, biophysical, 635/667 nm fluorescence (AID 1147); details: streptavidin binding, higher = more signal;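 also: signal reflects streptavidin binding to arrayed compounds as a control protein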
Streptavidin (Streptomyces avidinii), sequence (P22629 whole entry, looked up): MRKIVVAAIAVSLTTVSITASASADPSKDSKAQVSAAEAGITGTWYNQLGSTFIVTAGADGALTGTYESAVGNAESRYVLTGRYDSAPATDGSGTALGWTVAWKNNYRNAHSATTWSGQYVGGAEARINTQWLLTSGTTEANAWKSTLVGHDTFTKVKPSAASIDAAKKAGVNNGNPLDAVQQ

[7] = small-molecule binders of probe aInhba, primary screen, biochemical, small-molecule microarray, 635/667 nm fluorescence (AID 1148); details: higher = more signal;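 also: score merges 667nm spot fluorescence with signal-to-noise for antibody binding to printed compounds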
[8] = molecular target: Torsin-1A (Homo sapiens) (UniProt O14656); assay: torsin A binders from cell lysate, primary screen, small-molecule microarray, wild-type, 635/667 nm (AID 1149); details: COS7 hTOR1A-WT lysate, 635 nm fluorescence, higher = more signal
Torsin-1A (Homo sapiens), sequence (O14656 whole entry, looked up): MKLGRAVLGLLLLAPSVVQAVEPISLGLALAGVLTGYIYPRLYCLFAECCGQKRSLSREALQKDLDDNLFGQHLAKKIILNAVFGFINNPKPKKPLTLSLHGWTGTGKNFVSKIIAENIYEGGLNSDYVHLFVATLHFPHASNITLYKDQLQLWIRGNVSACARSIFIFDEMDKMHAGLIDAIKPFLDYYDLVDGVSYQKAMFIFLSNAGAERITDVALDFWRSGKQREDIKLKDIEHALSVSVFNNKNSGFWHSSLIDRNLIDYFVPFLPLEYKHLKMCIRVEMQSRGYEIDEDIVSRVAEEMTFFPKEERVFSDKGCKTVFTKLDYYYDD

[9] = molecular target: Torsin-1A (Homo sapiens) (UniProt O14656); assay: small-molecule binders of mutant TOR1A in lysate, primary screen, cell lysate, small-molecule microarray, COS7 lysate, 635/667 nm fluorescence (AID 1150); details: COS7 hTOR1A mutant lysate, 635 nm fluorescence, higher = more signal;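 also: score pools 667 nm emission and signal to noise measuring lysate protein binding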
[10] = tested on: Sonic hedgehog protein (Shh); assay: small-molecule binders of Shh protein, primary screen, biochemical, small-molecule microarray, 635/667 nm fluorescence (AID 1151); details: small-molecule microarray binding, 635 nm fluorescence; higher = more signal;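 also: Shh protein binding to compounds spotted on small-molecule microarray slides; score combines spot fluorescence intensity with signal-to-noise across triplicate slides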
[11] = E. coli DRC41 culture turbidity changes, primary screen, E. coli filamentation inducer project, strain DRC41, OD650, 48 h (AID 1152);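 also: E. coli MC1000 strain DRC41 lacking acrAB efflux pump and sulA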; details: E. coli DRC41 (acrAB sulA), higher = more signal, called active from +8 up or from −8 down
[12] = small-molecule binders of probe aLefty1, primary screen, biochemical, small-molecule microarray, 635/667 nm fluorescence (AID 1153); details: higher = more signal;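 also: score merges spot fluorescence with signal-to-noise ratio from the scanned slide images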
[13] = PSAC antagonists in infected red cells, primary screen, cell-based, P. falciparum Indochina, OD700, 1 h (AID 1154); details: P. falciparum Indochina infected RBC osmotic lysis, higher = more signal, called active from +8 up or from −8 down
[14] = PSAC antagonists in infected red cells, primary screen, cell-based, P. falciparum Indochina, OD700, 2 h (AID 1155);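 also: lysis reports solute entry through the parasite surface anion channel PSAC; channel blockers reduce lysis of infected cells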; details: P. falciparum Indochina infected erythrocytes, osmotic lysis OD700; higher = more signal, called active from +8 up or from −8 down
[15] = osmotic lysis modulators in infected erythrocytes, primary screen, PSAC antagonist project, cell-based, P. falciparum Indochina, OD700, 3 h (AID 1156); details: higher = more signal, called active from +8 up or from −8 down
[16] = PSAC antagonists in infected red cells, primary screen, cell-based, P. falciparum Indochina, OD700, 18 h (AID 1157); details: P. falciparum Indochina infected erythrocytes, osmotic lysis OD700, 18 h; higher = more signal, called active from +8 up or from −8 down
[17] = modulators of S6 phosphorylation in cells, primary screen, cell-based, A549, cytoblot, luminescence, serum-stimulated (AID 1158); details: A549 phospho-S6 cytoblot, 5 h, higher = more signal;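 also: serum-stimulated A549 lung adenocarcinoma cells; signal is phosphorylated S6 detected by cytoblot immunostaining with HRP secondary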
[18] = molecular target: NADPH oxidase 2 (Homo sapiens) (UniProt P04839); assay: NOX2-dependent H2O2 signal modulators, primary screen, NOX inhibitor project, cell-based, HEK293-NOX2, PMA-stimulated, Amplex Red fluorescence (AID 1159); details: 45 min, higher = more signal, called active from +8 up or from −8 down; also: test concentration not given here
NADPH oxidase 2 (Homo sapiens), sequence (P04839 whole entry, looked up): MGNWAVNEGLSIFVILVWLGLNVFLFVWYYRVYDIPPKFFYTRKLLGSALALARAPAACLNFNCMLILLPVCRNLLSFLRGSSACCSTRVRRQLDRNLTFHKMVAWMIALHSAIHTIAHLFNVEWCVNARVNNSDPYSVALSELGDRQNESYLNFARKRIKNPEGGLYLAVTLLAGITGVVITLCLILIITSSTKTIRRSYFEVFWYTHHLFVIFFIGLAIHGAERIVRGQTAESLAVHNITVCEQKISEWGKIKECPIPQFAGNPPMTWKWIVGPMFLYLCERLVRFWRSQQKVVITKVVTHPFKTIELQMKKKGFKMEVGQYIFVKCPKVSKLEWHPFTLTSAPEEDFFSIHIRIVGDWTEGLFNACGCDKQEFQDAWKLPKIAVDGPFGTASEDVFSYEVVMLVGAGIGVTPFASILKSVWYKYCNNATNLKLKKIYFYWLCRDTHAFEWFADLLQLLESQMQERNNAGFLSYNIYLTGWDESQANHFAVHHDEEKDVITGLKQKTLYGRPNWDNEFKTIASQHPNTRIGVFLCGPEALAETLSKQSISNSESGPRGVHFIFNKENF

[19] = molecular target: NADPH oxidase 4 (Homo sapiens) (UniProt Q9NPH5); assay: NOX4-dependent H2O2 signal modulators, primary screen, NOX inhibitor project, cell-based, HEK293-NOX4, tetracycline-induced, Amplex Red fluorescence (AID 1160); details: 45 min, higher = more signal, called active from +8 up or from −8 down
NADPH oxidase 4 (Homo sapiens), sequence (Q9NPH5 whole entry, looked up): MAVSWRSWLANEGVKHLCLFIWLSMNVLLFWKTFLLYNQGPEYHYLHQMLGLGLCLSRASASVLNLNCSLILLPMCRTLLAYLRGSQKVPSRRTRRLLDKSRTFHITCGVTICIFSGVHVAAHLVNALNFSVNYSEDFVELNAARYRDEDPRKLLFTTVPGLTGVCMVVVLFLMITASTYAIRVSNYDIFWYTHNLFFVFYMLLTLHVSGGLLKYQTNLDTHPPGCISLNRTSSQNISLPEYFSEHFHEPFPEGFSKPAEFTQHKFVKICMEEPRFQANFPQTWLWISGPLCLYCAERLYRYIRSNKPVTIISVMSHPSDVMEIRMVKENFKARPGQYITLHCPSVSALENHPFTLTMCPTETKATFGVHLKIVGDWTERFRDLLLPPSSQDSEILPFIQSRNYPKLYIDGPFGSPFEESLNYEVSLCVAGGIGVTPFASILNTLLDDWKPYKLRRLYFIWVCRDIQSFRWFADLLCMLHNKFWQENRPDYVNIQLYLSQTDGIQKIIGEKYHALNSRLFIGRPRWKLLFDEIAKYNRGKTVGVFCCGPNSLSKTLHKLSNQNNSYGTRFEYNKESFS

[20] = molecular target: NADPH oxidase 5 (Homo sapiens) (UniProt Q96PH1); assay: NOX5-dependent H2O2 signal modulators, primary screen, NOX inhibitor project, cell-based, HEK293-NOX5, Amplex Red fluorescence (AID 1161); details: HEK293-NOX5, ionomycin, 45 min, higher = more signal
NADPH oxidase 5 (Homo sapiens), sequence (Q96PH1 whole entry, looked up): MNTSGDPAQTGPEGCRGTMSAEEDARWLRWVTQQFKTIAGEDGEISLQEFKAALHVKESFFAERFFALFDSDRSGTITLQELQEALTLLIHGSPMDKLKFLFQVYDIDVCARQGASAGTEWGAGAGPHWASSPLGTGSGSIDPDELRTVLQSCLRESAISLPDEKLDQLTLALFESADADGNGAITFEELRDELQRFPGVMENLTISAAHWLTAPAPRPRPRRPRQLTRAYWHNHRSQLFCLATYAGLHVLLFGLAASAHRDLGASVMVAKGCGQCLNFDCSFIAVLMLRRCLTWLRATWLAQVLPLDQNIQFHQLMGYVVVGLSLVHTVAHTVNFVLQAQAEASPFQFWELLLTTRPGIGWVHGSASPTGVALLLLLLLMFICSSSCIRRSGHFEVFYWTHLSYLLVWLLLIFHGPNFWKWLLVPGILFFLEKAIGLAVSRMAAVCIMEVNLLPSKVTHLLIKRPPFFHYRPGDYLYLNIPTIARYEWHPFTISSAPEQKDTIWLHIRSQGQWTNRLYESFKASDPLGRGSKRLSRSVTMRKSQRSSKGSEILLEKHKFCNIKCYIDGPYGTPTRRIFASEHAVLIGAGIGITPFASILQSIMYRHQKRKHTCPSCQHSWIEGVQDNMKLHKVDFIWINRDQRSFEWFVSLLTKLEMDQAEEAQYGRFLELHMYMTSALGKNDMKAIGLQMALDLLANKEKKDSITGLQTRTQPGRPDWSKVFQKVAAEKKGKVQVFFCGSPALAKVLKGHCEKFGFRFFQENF

Compound	composite z-score [1]	z-score [2]	z-score [3]	z-score [4]	z-score [5]	composite z-score [6]	composite z-score [7]	composite z-score [8]	composite z-score [9]	composite z-score [10]	z-score [11]	composite z-score [12]	z-score [13]	z-score [14]	z-score [15]	z-score [16]	z-score [17]	z-score [18]	z-score [19]	z-score [20]
CC(C)CCN1CCc2nc(-c3ccccc3)c3c(c2C1)CO[C@@H](C)C3	0.0842	0.267 (inactive)	0.268 (inactive)	4.64 (inactive)	-0.44 (inactive)	0.375	0.0173	0.509	0.471	0.827	0.842 (inactive)	0.173	0.253 (inactive)	0.145 (inactive)	-0.895 (inactive)	0.0992 (inactive)	-0.768	1.12 (inactive)	0.461 (inactive)	0.427
Cc1ccc(S(=O)(=O)N[C@@H]2COC(=O)CC=C[C@@H](C)[C@@H]3C=C[C@H](O)[C@@H](COC(=O)CC=C[C@H]2C)O3)cc1	-0.0379 and -0.0821	-0.0259 (inactive) and -3.11 (inactive)	-0.356 (inactive) and -2.59 (inactive)	-0.384 (inactive) and -0.478 (inactive)	-0.419 (inactive) and -0.201 (inactive)	-0.298 and 0.657	-0.111 and -0.157	0.815 and 0.176	0.665 and 0.263	1.43 and 0.631	-0.134 (inactive) and -0.835 (inactive)	-0.217 and 0.0658	-0.178 (inactive) and -0.723 (inactive)	-0.377 (inactive) and -1.3 (inactive)	-0.603 (inactive) and 1.03 (inactive)	0.035 (inactive) and -1.47 (inactive)	0.116 and 1.08	-2.15 (inactive) and -1.22 (inactive)	0.427 (inactive) and -1.36 (inactive)	0.353 and -2.6
CCOC(=O)[C@H](Cc1ccccc1)NC(=O)CCC1CC(OC(=O)NCc2cccc3ccccc23)CC2(CCCC(COC(=O)NCCCN3CCCC3=O)O2)O1 (stereo not given in full)	0.0828	-0.486 (inactive)	-1.02 (inactive)	-0.072 (inactive)	0.309 (inactive)	0.609	-0.154	0.0655	0.327	0.63	-0.0133 (inactive)	0.0371	-0.532 (inactive)	-0.874 (inactive)	-2.17 (inactive)	-0.685 (inactive)	-0.46	1.09 (inactive)	0.487 (inactive)	-0.609
C=CCN(Cc1ccccc1)C(=O)C1N(c2ccc(CCO)cc2)C(=O)C2C(C(=O)O)C3C=CC21O3 (stereo not given)	-0.588 and -0.549	0.012 (inactive) and -0.668 (inactive)	-0.231 (inactive) and -1.01 (inactive)	0.195 (inactive) and -0.899 (inactive)	0.892 (inactive) and -0.29 (inactive)	-1.49 and -1.35	-0.273 and -0.206	-2.02 and -4.14	-3.2 and -2.45	-1.7 and -1.87	0.458 (inactive) and 1.31 (inactive)	-0.289 and -0.27	1.25 (inactive) and 1.16 (inactive)	0.401 (inactive) and 0.572 (inactive)	0.0406 (inactive) and -0.339 (inactive)	-0.157 (inactive) and 0.382 (inactive)	-0.0071 and 0.775	0.819 (inactive) and 0.498 (inactive)	-1.13 (inactive) and -0.149 (inactive)	0.865 and 0.168
C=CCN(CCCCC)C(=O)C1N(c2ccc(CCO)cc2)C(=O)C2C(C(=O)O)C3C=CC21O3 (stereo not given)	-0.479 and -0.327	-0.641 (inactive) and -0.552 (inactive)	0.839 (inactive) and 0.128 (inactive)	-0.48 (inactive) and -0.619 (inactive)	0.589 (inactive) and -0.601 (inactive)	-1.64 and -1.36	-0.206 and 0.789	-1.94 and -0.448	0.101 and -1.53	-0.568 and 2.02	-0.202 (inactive) and 0.216 (inactive)	-0.0099 and 0.0736	1.47 (inactive) and 1.68 (inactive)	0.351 (inactive) and 0.438 (inactive)	-0.148 (inactive) and -0.54 (inactive)	0.0385 (inactive) and 0.356 (inactive)	1.15 and 0.435	1.21 (inactive) and 0.745 (inactive)	0.564 (inactive) and 0.124 (inactive)	0.698 and 0.836
CC(CO)N1C(=O)[C@@H]2C3C(=O)OCCC=C[C@H]3OC23C=CCN(CCN2CCOCC2)C(=O)[C@@H]13 (stereo not given in full)	-0.0538 and 0.351	-0.0826 (inactive) and 0.0065 (inactive)	0.129 (inactive) and 0.971 (inactive)	0.317 (inactive) and -0.492 (inactive)	0.643 (inactive) and 0.22 (inactive)	-0.0427 and 1.12	-0.0719 and 0.0053	-0.674 and 0.148	-0.198 and 0.276	0.521 and 0.746	-0.671 (inactive) and -0.55 (inactive)	-0.181 and 0.476	0.0695 (inactive) and 6.53 (inactive)	0.573 (inactive) and 1.15 (inactive)	0.727 (inactive) and 0.906 (inactive)	0.138 (inactive) and 0.21 (inactive)	-0.38 and -0.0957	1.08 (inactive) and 1 (inactive)	0.376 (inactive) and 0.0486 (inactive)	1.25 and 2.04
C=CCN(C(=O)C1N(CCCCCCO)C(=O)C2C(C(=O)O)C3C=CC21O3)C(C)(C)C (stereo not given)	-1.54 and -1.09	0.317 (inactive) and 0.148 (inactive)	1.99 (inactive) and 1.42 (inactive)	0.992 (inactive) and -0.216 (inactive)	0.129 (inactive) and 0.453 (inactive)	-1.47 and -1.01	-0.251 and -0.278	-3.52 and -3.83	-3.07 and -2.82	-1.68 and -1.49	-0.32 (inactive) and -0.471 (inactive)	-0.0573 and 0.0451	0.203 (inactive) and 0.288 (inactive)	0.357 (inactive) and -0.387 (inactive)	-0.395 (inactive) and -0.274 (inactive)	-0.28 (inactive) and -0.404 (inactive)	0.473 and -0.117	0.93 (inactive) and 0.763 (inactive)	-0.0347 (inactive) and 0.143 (inactive)	0.588 and 1.41
C[C@@]1([C@@H](NC(=O)Cc2ccccc2)c2ccc(-c3ccccc3)cc2)C[C@H]1C1CCCCC1	1.42 and 1.03 and 0.799	-4.75 (inactive) and -1.29 (inactive) and -1.07 (inactive)	-0.411 (inactive) and -0.255 (inactive) and 0.378 (inactive)	-0.957 (inactive) and -0.185 (inactive) and -0.375 (inactive)	-1.27 (inactive) and 0.614 (inactive) and 0.79 (inactive)	2.11 and 0.863 and -0.261	0.846 and 1.64 and -0.328	0.0326 and 1.34 and 0.296	0.621 and 0.522 and 0.821	-1.33 and -0.836 and -0.607	-1.01 (inactive) and -1.14 (inactive) and -2.63 (inactive)	1.31 and 1.96 and -0.533	2.55 (inactive) and 0.584 (inactive) and 10.1 (active)	-0.208 (inactive) and 0.325 (inactive) and 1.68 (inactive)	1.01 (inactive) and 1.19 (inactive) and 0.922 (inactive)	-1.51 (inactive) and 0.741 (inactive) and 0.644 (inactive)	1.28 and -0.396 and -0.729	-4.2 (inactive) and -0.505 (inactive) and -1.36 (inactive)	-5.91 (inactive) and -3.11 (inactive) and -1.7 (inactive)	-3.09 and 0.173 and 0.832
O=C1[C@H]2[C@H]3[C@H](O)[C@H](O)CC(=NOCc4ccccc4)[C@H]3CC[C@H]2C(=O)N1Cc1ccccc1	0.0003	-5.42 (inactive)	-0.788 (inactive)	0.796 (inactive)	0.888 (inactive)	0.725	-0.257	0.119	0.358	0.659	-0.925 (inactive)	0.0037	5.58 (inactive)	0.42 (inactive)	0.224 (inactive)	-0.456 (inactive)	0.741	-1.14 (inactive)	-2.92 (inactive)	-2.42
C#CCN1C(/C=C/c2ccccc2)C(=O)OC[C@H]1c1ccccc1 (stereo not given in full)	0.161 and 0.111	-5.93 (inactive) and -0.403 (inactive)	-0.793 (inactive)	2.48 (inactive) and -0.682 (inactive)	-1.66 (inactive) and -0.836 (inactive)	-0.0296 and -0.175	-0.0853 and 0.0807	0.419 and -0.479	0.436 and 0.128	0.713 and 1.03	1.75 (inactive) and 0.239 (inactive)	-0.021 and -0.0536	4.02 (inactive) and 1.57 (inactive)	0.277 (inactive) and 0.538 (inactive)	0.244 (inactive) and 0.713 (inactive)	-0.947 (inactive) and 0.377 (inactive)	4.14 and -0.153	0.353 (inactive) and 1.86 (inactive)	0.0869 (inactive) and 0.344 (inactive)	0.189 and 0.518

Source: PubChem BioAssay
